High-throughput results from PubChem.
Most compounds without a hit are left out; they make up all but 0.84% or so of the library.
LRH-1 inv ag = suppresses constitutive activity of human LRH-1; O00482; HEK293T StAR-luciferase reporter, LRH-1 transfected, 24 h; inhibition, % at 3.6 µM; 0.13% of 360,000 active;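 active = inhibition above the mean inhibition of all tested compounds plus 3 SD, cut at about 73% in these data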;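 note: 0% = DMSO wells and 100% = reporter-only cells lacking LRH-1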
Target sequence (O00482 whole entry, looked up): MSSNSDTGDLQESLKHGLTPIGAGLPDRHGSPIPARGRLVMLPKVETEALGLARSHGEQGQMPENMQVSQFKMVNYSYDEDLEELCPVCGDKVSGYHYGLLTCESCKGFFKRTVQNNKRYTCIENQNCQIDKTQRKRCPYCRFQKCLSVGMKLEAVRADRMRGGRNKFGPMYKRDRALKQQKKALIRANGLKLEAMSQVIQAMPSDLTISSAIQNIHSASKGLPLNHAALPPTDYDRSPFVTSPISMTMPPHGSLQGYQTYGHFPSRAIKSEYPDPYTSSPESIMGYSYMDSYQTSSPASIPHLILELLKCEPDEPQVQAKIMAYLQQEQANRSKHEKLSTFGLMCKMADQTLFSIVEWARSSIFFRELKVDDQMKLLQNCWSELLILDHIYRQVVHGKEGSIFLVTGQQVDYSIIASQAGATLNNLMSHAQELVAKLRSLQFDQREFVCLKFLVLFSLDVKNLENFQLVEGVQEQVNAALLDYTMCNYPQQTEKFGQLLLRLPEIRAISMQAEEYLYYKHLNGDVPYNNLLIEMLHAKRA
SRC2 inh = human SRC2 (NCOA2) inhibition | Q15596 | HEK293 GAL4-SRC2 luciferase reporter, luminescence | inhibition, % at 9 µM | 0.17% of 370,000 active;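 active = inhibition above the mean inhibition of all tested compounds plus 3 SD, set per campaign, cut at about 52% in these data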;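 note: 0% = DMSO treated cells and 100% = cells given Gossypol at 36 µM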
NCOA3 inh = inhibits human SRC3 coactivator. 0.17% of 360,000 active. Q9Y6Q9. HEK293 GAL4-SRC3 luciferase reporter, luminescence. inhibition, % at 3.6 µM;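 active = inhibition above a per-campaign cutoff, the mean of all compounds plus 3 SD, cut at about 60% in these data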;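 note: 0% = DMSO-treated cells and 100% = gossypol-treated cells at 36 µM; higher means less SRC3-driven luciferase light from the GAL4 reporter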
SRC1 inh = inhibits human SRC1 coactivator. Q15788. HEK293 GAL4-SRC1 luciferase reporter, luminescence. inhibition, % at 3.6 µM. 0.12% of 360,000 active;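 active = inhibition above the campaign mean plus 3 SD, with each screening campaign given its own cutoff, cut at about 60% in these data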;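 note: 0% = DMSO treated cells and 100% = gossypol at 36 µM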
NR2F2 inh = blocks human COUP-TFII nuclear receptor. 0.7% of 370,000 active. HEK293T NGFI-A luciferase reporter, luminescence. inhibition, % at 8.6 µM. AID 686940;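 active = inhibition above a per-plate cutoff, mean inhibition of test wells between control levels plus 3 SD, cut at about 38% in these data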;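 note: cells cotransfected with COUP-TFII expression vector driving the NGFI-A reporter; 0% = median of COUP-TF2 test wells and 100% = reporter-only cells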
VP16 Luc counter = inhibits VP16 reporter, flagging COUP-TFII antagonist hits. shares compounds with NR2F2 inh. HEK293 Gal4-VP16 luciferase reporter, luminescence. inhibition, % at 8.5 µM. 25% of 2,500 active; in the data active = inhibition above about 13%
NR2F2 inh conf = COUP-TFII (NR2F2) inhibition, confirmation assay; 45% of 2,500 active; inhibition, % at 8.5 µM; shares compounds with NR2F2 inh; AID 687008; HEK293 NGFI-A luciferase reporter, luminescence;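 active = mean inhibition over three repeats above a set limit taken from the earlier primary screen, cut at about 38% in these data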;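 note: 100% = cells given the luciferase reporter alone without the COUP-TF2 vector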
Numbers without * were called inactive; . = no result given.

SMILES | LRH-1 inv ag | SRC2 inh | NCOA3 inh | SRC1 inh | NR2F2 inh | VP16 Luc counter | NR2F2 inh conf
COc1ccc(NC(=O)/C(Cl)=C(/Cl)S(=O)(=O)Cc2ccccc2)cn1 | 32.4 | 69.3* | 40.6 | -86.5 | 65.8* | 38.7* | 59.2*
O=C(c1cc(S(=O)(=O)N2CCN(c3ccccc3)CC2)ccc1Cl)N1CCCC(C(F)(F)F)C1 (centres undefined) | 31.3 | 33.1 | 29.1 | 4.3 | 46.1* | 1.9 | 31.8
C[N+](C)(C)CCC(=O)N1C/C(=C/c2ccccc2)C(=O)/C(=C\c2ccccc2)C1 | -8.3 | 5.6 | 15.8 | -14.8 | 71.8* | 21.7* | 29.2
COc1ccc(N2CCN(c3ncnc4c3[nH]c3ccccc34)CC2)cc1 | 37.9 | 21.5 | 32.0 | 29.6 | 52.0* | 6.1 | 60.6*
CC(C)(C)c1ccc(-n2ncc3c2CCCC3NC(=O)CN2CCCC2=O)cc1 (centres undefined) | 2.3 | 31.2 | 28.5 | 9.3 | 43.0* | 4.9 | 23.0
CCCCNC(=O)N1CCCC1C(=O)Nc1cccc(OC)c1 (centres undefined) | . | 7.8 | . | . | 2.9 | . | .
CC(C)c1ccc(NC2CCCN(C(=O)c3n[nH]c4c3CCC4)C2)cc1 (centres undefined) | 28.0 | 13.8 | -10.7 | 1.2 | 38.0* | -5.2 | 24.3
C=CCSc1nc2ccccc2n1C(=O)/C=C/c1cc(OC)c(OC)c(OC)c1 | -28.4 | 6.4 | 36.2 | -6.8 | 46.0* | 16.5* | 71.1*
Cc1ccc(-n2ncc3c2CCCC3NC(=O)c2ocnc2C)cc1C (centres undefined) | 34.8 | 17.5 | 27.3 | 20.8 | 66.3* | 5.6 | 61.3*
COc1ccccc1NS(=O)(=O)c1cccc(-n2c(O)c(C=Nc3ccccc3C(=O)O)c3ccccc3c2=O)c1 | 17.3 | 3.3 | 29.1 | 11.0 | 39.2* | -8.5 | 45.5*
Cc1sc2ncnc(NCC(O)c3ccccc3)c2c1C (centres undefined) | -40.8 | -10.2 | -27.3 | -44.8 | 43.5* | -75.9 | 13.1
CC1(C)CC2CC(C)(CN2S(=O)(=O)c2ccc(C(=O)Nc3cc(S(=O)(=O)N4CCOCC4)ccc3Cl)cc2)C1 (centres undefined) | 3.5 | 20.7 | 21.5 | 21.5 | 35.9 | . | .
CCOC(=O)[C@@]12CCCC3=C1N(CCC3)C(=O)[C@H]2CC(=O)N1CCCCC1 | . | -23.8 | . | . | 8.7 | . | .
COc1cc(C(=O)NC2CCCCN(Cc3cccc(C(F)(F)F)c3)C2=O)cc(OC)c1OC (centres undefined) | . | 8.2 | . | . | 25.6 | . | .
c1ccc(C[n+]2cccc3c4ccccc4ccc32)cc1 | 60.6 | 18.9 | 32.6 | 19.2 | 52.8* | 3.0 | 44.9*
O=C(CCc1ccc(S(=O)(=O)N2CCOCC2)cc1)Nc1nc(COc2ccccc2)cs1 | 14.3 | 12.3 | 11.3 | 5.0 | 39.4* | -2.2 | 17.5
Cc1cccc(-c2ncc(CN3CCN(C4CCCC4)C(CCO)C3)cn2)c1 (centres undefined) | -5.7 | -10.9 | 3.4 | 1.6 | 3.2 | . | .
CC(COc1ccc(S(C)(=O)=O)cc1)CN1CCC(C(O)(c2ccccc2)c2ccccc2)CC1 (centres undefined) | . | -22.8 | . | . | -2.1 | . | .
O=S(=O)(Nc1cc(Sc2ncn[nH]2)c(O)c2ccccc12)c1ccccc1 | 88.8* | 69.5* | 83.6* | 89.5* | 71.6* | 1.7 | 11.8
Cc1ccc(Nc2nc(-c3ccc(S(=O)(=O)N4CCOCC4)cc3)cs2)cc1 | 21.1 | 9.1 | 8.9 | 11.2 | 37.8* | -0.1 | 18.2
O=S(Cc1ccc(Br)cc1)Cc1nnc(SCc2c(F)cccc2Cl)n1-c1ccccc1 (centres undefined) | 31.4 | 17.1 | 26.1 | 17.0 | 31.1 | . | .
Cc1ccc(-n2c(SCC(=O)c3ccc4ccccc4c3)nnc2-c2cccnc2)cc1 | . | -4.0 | . | . | -5.5 | . | .
COc1ccccc1NC(=O)C(C)OC(=O)c1cc2ccccc2[nH]1 (centres undefined) | 30.4 | 39.1 | 0.0 | 6.8 | 38.5* | 1.0 | 42.1*
COc1cc(OC)c(C#N)c(S(=O)(=O)Cc2ccccc2)c1 | 8.3 | 0.4 | 9.2 | -3.9 | -0.3 | . | .
O=C(NCc1ccc(C(=O)NCC2CCCO2)cc1)c1cccc(Br)c1 (centres undefined) | . | -13.5 | . | . | -8.4 | . | .
SMILES | LRH-1 inv ag | SRC2 inh | NCOA3 inh | SRC1 inh | NR2F2 inh | VP16 Luc counter | NR2F2 inh conf
COc1ccccc1-[n+]1c(C)cc(/C=C2\Sc3ccccc3N2C)cc1C | 84.2* | 0.1 | 69.2* | 62.2* | 81.9* | -10.7 | 89.3*
CCc1ccc(C2=NN(CCC(=O)NC(C)c3ccc4c(c3)OCCO4)C(=O)CC2)cc1 (centres undefined) | 20.6 | 9.3 | 13.6 | 11.4 | 11.5 | . | .
O=C(C(=O)N1CCN(S(=O)(=O)c2ccccc2)CC1)c1cccc(C(F)(F)F)c1 | . | 13.8 | . | . | -3.2 | . | .
O=C(Nc1ccccc1C(F)(F)F)OC1CC2CC1[C@H]1CCCCN1C2 (some centres undefined) | . | -10.3 | . | . | 8.2 | . | .
Cc1cc(/C=N/n2cnnc2)c(C)n1-c1ccc(OCc2ccc(Cl)cc2)cc1 | 43.9 | 29.8 | 23.0 | 16.5 | 68.1* | 41.5* | 88.3*
COc1cc([C@@H]2C[C@H]3CN(c4ccccc4)C(=O)[C@]34CCCN24)cc(OC)c1OC | 21.1 | -12.2 | 15.7 | 23.6 | 1.3 | . | .
O=C(NCCN1CCC(Cc2ccccc2)CC1)C1CCCN(S(=O)(=O)c2cccs2)C1 (centres undefined) | . | 13.1 | . | . | 46.7* | -0.6 | 6.2
O=C(O)c1ccccc1C(=O)Nc1ccc(Oc2ccc3ccccc3c2)cc1 | 29.8 | 47.2 | 3.8 | -3.6 | 65.8* | 9.1 | 7.1
CC(C)(C)c1ccc(C(=O)c2c[nH]c(C(=O)NCc3cccnc3)c2)cc1 | 2.9 | 7.0 | -34.4 | -12.9 | -28.8 | . | .
Cc1ccc(NC2=C(N3CCCCC3)C(=O)c3ccccc3C2=O)cc1 | 62.4 | -39.5 | 44.8 | 6.5 | -19.4 | . | .
Cc1cc(=O)[nH]c(N/N=C/c2ccccn2)n1 | 37.4 | 26.1 | 5.2 | 9.8 | -35.0 | . | .
COC(=O)[C@]12C[C@H](CC(=O)N3CCN(C(=O)c4ccco4)CC3)C(=O)N(Cc3cccc4ccccc34)C1=C[C@H](C(C)(C)C)O[C@@H]2C | . | 10.1 | . | . | 22.8 | . | .
C=CCN=c1scc(-c2ccc(F)cc2)n1/N=C/c1ccccn1 | -227.9 | -6.3 | -237.2 | -124.2 | -27.5 | . | .
Cc1ccc(OCCCC(=O)Nc2ccc(Cl)c(S(=O)(=O)N3CCOCC3)c2)cc1 | 14.6 | 26.8 | 19.7 | 16.9 | 56.9* | -5.3 | 36.4
COc1cccc(CNC(=O)[C@H]2CCCN2C(=O)[C@H]2CCCN2C(=O)c2cccs2)c1 | . | -8.0 | . | . | -14.0 | . | .
CSC1SCC2C(=O)N(C)C(C(C)C)C(=O)OCC(NC(=O)c3cnc4ccccc4n3)C(=O)NC(C)C(=O)N(C)C1C(=O)N(C)C(C(C)C)C(=O)OCC(NC(=O)c1cnc3ccccc3n1)C(=O)NC(C)C(=O)N2C (centres undefined) | 95.7* | 65.7* | 86.3* | 84.9* | 51.1* | 29.4* | 38.1*
Cc1ccc(C(C)C)c(OCc2ccc(C(=O)N/N=C/c3ccc(C(=O)O)cc3)cc2)c1 | -26.1 | 47.0 | -1.0 | -24.8 | 39.5* | 24.3* | 8.2
CCc1ccccc1NC(=O)c1cc(S(=O)(=O)N2CCc3ccccc32)cn1C | 9.4 | 20.5 | 8.2 | 7.5 | 22.2 | . | .
